Screening data from PubChem BioAssay.
Only some compounds are listed: those with a hit (about 2.4% of all), similar ones and a draw of the others.
Pol iota inh: blocks human DNA polymerase iota activity. Q9UNA4. Pol iota fluorescent replication assay, 10 min. Potency, µM (top dose mostly 115 µM), usual class: inhibitors. 390,000 tested, 1% active
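Pol iota at 10 nM preincubated 15 min with compounds at room temperature; reaction started with fluorescent substrate, 50 nM final. Fluorescence read kinetically at 0 and 10 min; buffer-only wells as negative control.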
Pol eta inh: blocks human DNA polymerase eta activity; Q9Y253; recombinant Pol eta, fluorescent DNA replication assay; Potency, µM (highest dose often 114 µM), usual class: inhibitors; 390,000 tested, 1.2% active; AID 588591
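Pol eta (10 nM) was preincubated with compounds for 15 min at room temperature, after which fluorescent replication substrate (50 nM final) was added to start the reaction. Fluorescence was read kinetically at 0 and 10 min.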
Pol beta inh: inhibitors of human DNA polymerase beta. P06746. Pol beta primer extension/strand displacement, fluorescence kinetic. Potency, µM (highest dose often 114 µM), usual class: inhibitors. 340,000 tested, 1.3% active. AID 485314
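Kinetic readout of DNA synthesis with strand displacement by Pol beta. Compound and 10 nM enzyme sit 15 min at room temperature; 50 nM substrate starts the reaction, read immediately and at 10 min.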
TDP1 block: inhibitors of human tyrosyl-DNA phosphodiesterase TDP1. recombinant TDP1, AlphaScreen DNA substrate cleavage. Q9NUW8. 350,000 tested, 0.28% active. Potency, µM (titrated, usually from 130 µM), usual class: inhibitors; further: nearly all actives have a fitted effect of over 40% in size
Target sequence (Q9NUW8 whole entry, looked up): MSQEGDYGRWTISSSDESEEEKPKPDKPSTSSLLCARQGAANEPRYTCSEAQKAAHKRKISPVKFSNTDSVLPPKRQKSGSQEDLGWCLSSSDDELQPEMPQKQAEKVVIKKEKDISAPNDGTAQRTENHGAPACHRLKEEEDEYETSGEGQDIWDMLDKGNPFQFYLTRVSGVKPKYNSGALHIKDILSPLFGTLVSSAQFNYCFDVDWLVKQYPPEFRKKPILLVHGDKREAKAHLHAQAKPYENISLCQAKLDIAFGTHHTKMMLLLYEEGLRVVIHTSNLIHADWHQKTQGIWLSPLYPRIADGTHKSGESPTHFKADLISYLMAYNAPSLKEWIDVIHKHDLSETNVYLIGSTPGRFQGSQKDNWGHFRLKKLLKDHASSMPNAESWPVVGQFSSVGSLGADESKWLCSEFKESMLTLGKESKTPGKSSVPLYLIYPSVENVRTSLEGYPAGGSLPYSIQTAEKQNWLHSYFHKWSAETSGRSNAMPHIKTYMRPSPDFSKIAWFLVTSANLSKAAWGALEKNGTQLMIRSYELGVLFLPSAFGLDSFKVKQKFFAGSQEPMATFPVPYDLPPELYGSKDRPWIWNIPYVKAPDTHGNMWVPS
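Signal: AlphaScreen proximity between streptavidin donor and anti-FITC acceptor beads on intact substrate. Reaction: Tdp1 1 nM, substrate 15 nM final, 5 min RT after 15 min compound preincubation.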
FEN1 inh: inhibitors of human flap endonuclease 1 | Potency, µM (series often up to 114 µM), usual class: inhibitors | Recombinant FEN1 flap cleavage, fluorescence, 15 min | P39748 | 390,000 tested, 0.35% active | AID 588795; further: nearly all actives have a fitted effect of over 65% in size
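Concentration–response screening of FEN1 (10 nM): 15 min compound preincubation at room temperature, reaction started with 50 nM substrate and read at 0 and 15 min. Corrected, normalized data were fitted by a four-parameter Hill equation.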
POLK inh: inhibitors of human DNA polymerase kappa; Potency, µM (titrated, usually from 107 µM), usual class: inhibitors; purified Pol kappa, fluorescent DNA synthesis assay, 10 min; 400,000 tested, 0.53% active; Q9UBT6
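Pol kappa 10 nM + cpd, 15 min RT; start w/ substrate 50 nM final; fluorescence kinetic read, 0 and 10 min. Neg ctrl: buffer, no enzyme.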
Large screens that a line does not name were inactive. The call rests on the fitted dose curve; in most records, active means well fitted curve in the direction sought with a large enough effect; inconclusive means small, poorly fitted or top-dose-only effect, or another doubt; inactive means no such curve, though single readings can be large; an effect the other way counts as inactive or inconclusive.

CCOCCc1nnc(NC(=O)CCc2ccccc2)s1	none (no result: TDP1 block)
CC1Cc2cc(S(=O)(=O)NCc3ccc(F)cc3)ccc2N1C(=O)C1CCC1 (stereo not given)	none
O=C1CCc2cc(S(=O)(=O)Nc3ccc(-c4ccccc4)cc3)ccc2N1	none (no result: Pol iota inh, Pol eta inh, Pol beta inh, FEN1 inh, POLK inh)
Cc1cccc(-n2nc3c(c2NC(=O)c2ccco2)CSC3)c1C	Pol iota inh 14.1µM, Pol eta inh 12.6µM, Pol beta inh inconclusive, FEN1 inh inconclusive, POLK inh 28.2µM
COc1cc(OC)c(OC)cc1/C=N/Nc1ncnc2c1[nH]c1ccccc12	none
Cc1ccc(C)c(S(=O)(=O)N(C)Cc2cccs2)c1	TDP1 block 79µM (no result: Pol beta inh)
Cc1cc(C(=O)OCC(=O)Nc2cc(S(=O)(=O)N(C)C)ccc2C)c2ccccc2n1	none
COC(=O)C(C(C)=O)C(NC(=O)OC(C)(C)C)c1ccccc1 (stereo not given)	none (no result: Pol iota inh, Pol eta inh, Pol beta inh, FEN1 inh, POLK inh)
Cc1cccc(NC(=O)CN2C(=O)N/C(=C/c3ccc(C)s3)C2=O)c1	none
COc1ccc(CCNC(=O)c2ccc3nc(-c4ccco4)c(-c4ccco4)nc3c2)cc1OC	Pol iota inh 13µM, Pol eta inh 79µM, Pol beta inh 35µM, TDP1 block 10µM, FEN1 inh inconclusive, POLK inh 45µM
CCOC(=O)c1ccccc1NS(=O)(=O)c1ccccc1F	Pol iota inh 79µM
Fc1ccc(-c2cc(C(F)(F)F)nc(NCc3ccccc3)n2)cc1	none
CC(C)(C)C1=CC(=O)C(=O)C(C(C)(C)C)=C1	FEN1 inh 70.8µM
COc1ccc(-c2cc(C(=O)N3CCCCCC3)c3ccccc3n2)c(OC)c1	Pol iota inh 79µM, Pol eta inh inconclusive, Pol beta inh 22µM
O=C(Nc1cccc(C(F)(F)F)c1)c1cc(-c2ccc(Cl)s2)nc2ccccc12	none
Cc1ccc(/C=C2\SC(=S)N(/N=C/c3cc([N+](=O)[O-])ccc3O)C2=O)o1	Pol iota inh 4.5µM, Pol eta inh 10µM, Pol beta inh 8.9µM, TDP1 block inconclusive, FEN1 inh 50µM, POLK inh 20µM
Cc1occc1C(=O)NCc1cccc(CNC(=O)c2ccoc2C)c1	Pol iota inh 15.8µM, Pol eta inh 3.55µM, Pol beta inh 22.4µM, FEN1 inh inconclusive, POLK inh 31.6µM (no result: TDP1 block)
CCOc1ccc(C(c2c(C)[nH]n(-c3ccccc3)c2=O)c2c(C)[nH]n(-c3ccccc3)c2=O)cc1OC	Pol iota inh 0.708µM, FEN1 inh inconclusive (no result: TDP1 block)
CCc1ccc(NC(=O)C2CCN(S(=O)(=O)c3c(C)noc3/C=C\c3ccc(OC)cc3)CC2)cc1	none
Cc1cc(C)nc(NS(=O)(=O)c2ccc(NS(=O)(=O)c3ccc(C#N)cc3)cc2)n1	none
CC(=C1SC(=S)NC1=O)c1ccccc1	Pol iota inh 89µM (no result: Pol beta inh, TDP1 block)
COc1cccc(CNc2nccn(-c3cc(C)cc(C)c3)c2=O)c1	none
CCOC(=O)NC1(Nc2cccc(Cl)c2)Oc2ccccc2O1	Pol iota inh 25µM, POLK inh inconclusive
N#Cc1nc(-c2ccc(OCc3ccccc3Cl)cc2)oc1N1CCCCCC1	none (no result: Pol eta inh, Pol beta inh)
Cc1[nH]n(-c2ccccc2)c(=O)c1C(c1ccc(C(=O)O)cc1)c1c(C)[nH]n(-c2ccccc2)c1=O	Pol iota inh 1.41µM
c1ccc(-c2ccccc2OCCOCCN2CCOCC2)cc1	Pol beta inh 50.1µM
O=C1NC(=S)S/C1=C/c1ccc(OC(=O)c2ccco2)cc1	Pol eta inh inconclusive, Pol beta inh inconclusive, TDP1 block 50µM
COC(=O)c1c(NC(=O)c2ccoc2C)sc2c1CCC2	Pol iota inh inconclusive, Pol eta inh inconclusive, Pol beta inh 22µM, POLK inh inconclusive (no result: TDP1 block)
CO/N=C(/C(=O)NC1C(=O)N2C(C(=O)O)=C(COC(N)=O)CSC12)c1ccco1 (stereo not given)	TDP1 block 22µM, POLK inh 35µM (no result: Pol iota inh, Pol eta inh, Pol beta inh, FEN1 inh)
CCCn1nc(C(=O)NCCc2ccc(S(N)(=O)=O)cc2)c2ccccc2c1=O	none
